Several values for one entry are separate records, joined by “and”; a condition that tells them apart may be missing. Equal values may be shown once. Hit rate of the full screen: of about 220,000 compounds, about 530 (0.24%) were called active. Rule as the data show it: active = inhibition above about 13%; inconclusive = no clear call, values can overlap the other calls; inactive = below that. The list comes from a sample in which actives are over-represented; it also holds similar structures and randomly drawn compounds. Potency and affinity values are given separately. Where a structure was tested more than once in an assay, its records may differ in their call.

Sequence of Bifunctional protein GlmU (Mycobacterium tuberculosis (strain ATCC 25618 / H37Rv)) (P9WMN3 whole entry, looked up): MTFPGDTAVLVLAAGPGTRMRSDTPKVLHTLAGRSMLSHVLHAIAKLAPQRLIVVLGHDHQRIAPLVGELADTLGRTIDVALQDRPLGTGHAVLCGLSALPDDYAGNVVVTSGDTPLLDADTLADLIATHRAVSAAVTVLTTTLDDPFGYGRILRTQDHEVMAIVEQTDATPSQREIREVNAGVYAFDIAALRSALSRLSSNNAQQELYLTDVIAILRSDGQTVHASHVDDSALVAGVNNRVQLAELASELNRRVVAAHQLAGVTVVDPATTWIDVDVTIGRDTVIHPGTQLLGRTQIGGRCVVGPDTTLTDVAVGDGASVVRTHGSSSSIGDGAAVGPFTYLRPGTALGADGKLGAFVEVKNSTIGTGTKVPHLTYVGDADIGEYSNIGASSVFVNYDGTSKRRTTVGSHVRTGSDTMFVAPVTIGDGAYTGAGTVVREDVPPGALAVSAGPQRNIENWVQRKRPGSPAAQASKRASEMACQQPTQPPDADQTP

This assay has as its target Bifunctional protein GlmU (Mycobacterium tuberculosis (strain ATCC 25618 / H37Rv)) (UniProt P9WMN3). The assay is described as follows: inhibition of mycobacterial GlmU enzyme – biochemical, glucosamine-1-phosphate acetyltransferase (AID 1376).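 Also: 0% = complete reaction with vehicle and 100% = reaction without substrate.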 To be noted: M. tuberculosis GlmU acetyltransferase enzyme assay; stronger effect = higher value;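 tested at 30 µM in the primary screen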.
The inhibition is the change of the read-out against control, counted positive when it falls. For the compound `Fc1ccc(OCc2nc3ccccc3s2)cc1`, the inhibition is 0.65% (inactive).
Under `CCOC(=O)CSc1nc2sc(C)c(C)c2c(=O)n1C` stands 3.47% (inactive).
The result for `CC(C)(C)C1CCC(=NNC(=O)CC(=O)NCc2ccccc2)CC1` (stereo unspecified) reads 0.32% (inactive); that for `Cc1ccc(N2C(=O)NC(=O)/C(=C\c3ccoc3)C2=O)cc1`, 0.76% (inactive).
Turning to `O=C(Cn1ccc([N+](=O)[O-])n1)N1CCCCCC1`, the inhibition is -1.9% (inactive).
The result for `C=CCOc1ccc(/C(O)=C2/C(=O)C(=O)N(CCCn3ccnc3)C2c2ccco2)cc1` (stereo unspecified) reads 5.54% (inactive); that for `Cc1cccc(-n2nc3c(c2NC(=O)CCC2CCCCC2)CS(=O)C3)c1C` (stereo unspecified), 19.3% (active).
The result for `N/C(=N\O)c1ccc(NC(=O)c2cccs2)cc1` reads 4.24% (inactive); that for `O=C(NCCc1ccccn1)c1cccc(S(=O)(=O)N2CCc3ccccc32)c1`, 2.85% (inactive); that for `O=C(O)CC(C(=O)O)N1C(=O)/C(=C/C=C/c2ccco2)SC1=S` (stereo unspecified), 17.9% (active).
Under `O=C(O)c1ccc2c(c1)C1C=CCC1C(c1ccncc1)N2` (stereo unspecified) stands -9.79% (inactive).
Turning to `Oc1ccc(NCc2ccccc2OCc2ccccc2F)cc1`, the inhibition was 1.2% (inactive).
Under `CN(C)c1ccc(/C=C2/C(=O)NC(=O)N(Cc3ccco3)C2=O)cc1` stands -4.04% (inactive); under `CC1Cc2ccccc2N1C(=O)C1CCCN(S(=O)(=O)c2cccc3cccnc23)C1` (stereo unspecified), -0.65% (inactive).
`COCCCNC(=O)C1CCN(C(=O)c2cc3sccc3n2Cc2ccc(F)cc2)CC1`: the inhibition was 1.5% (inactive).
As to `COc1ccccc1NC(=O)N1CCC(c2nnc(SCC(N)=O)n2C)CC1`, the inhibition was 5.75% (inactive).
The result for `COc1cccc(C(=O)Cn2c(=N)n(C)c3ccccc32)c1` reads 13% (active); that for `Cc1cccc(C(=O)NC(Oc2ccccc2)C(Cl)(Cl)Cl)c1` (stereo unspecified), 0.69% (inactive).
The result for `Cc1ccc(N2C(=O)C(Cc3ccc(O)cc3)NC2=S)cc1C` (stereo unspecified) reads -4.47% (inactive); that for `O=C1CC(=O)c2c1cccc2[N+](=O)[O-]`, 17% (active).
Turning to `O=C1c2cccc([N+](=O)[O-])c2C(=O)N1c1ccccc1`, the inhibition is 1.03% (inactive).
The result for `Cc1[nH]c(=O)[nH]c(=O)c1/C=N/NC(=O)[C@@H](NC(=O)OC(C)(C)C)C(C)C` reads -0.37% (inactive); that for `COc1cc(/C=N/Nc2nc3ccccc3s2)cc([N+](=O)[O-])c1O`, 13.2% (active).
Under `CCCC(c1nnnn1CCc1ccccc1)N1CCN(C(=O)c2ccco2)CC1` (stereo unspecified) stands 5.26% (inactive); under `O=[N+]([O-])c1ccc2c(c1)oc1ccccc12`, 0.45% (inactive).
With `CCCCOc1ccc(C(=O)N2CC(C)OC(C)C2)cc1` (stereo unspecified), the inhibition is 6.38% (inactive).
For `O=C1CCCC2=C1C1c3ccccc3C(=O)N1c1ccc(C(=O)c3ccccc3)cc1N2` (stereo unspecified), the inhibition was 0.1% (inactive).
On to `O=C(NCc1ccccc1Cl)c1ccc(-c2ccccc2)cc1`, for which the inhibition was -4.31% (inactive).
Under `CCOC(=O)c1cc2sccc2n1CC(=O)C(C)(C)C` stands -4.29% (inactive).
The result for `CCOC(=O)C1=C(N)OC2=C(C(=O)CCC2)C12C(=O)N1c3c(ccc(C)c32)C(C)=CC1(C)C` (stereo unspecified) reads 14.7% (active); that for `COC(=O)N/N=C/c1c(C)nn(-c2cccc(Cl)c2)c1Cl`, -2.28% (inactive); that for `O=C1NC(=O)N(c2ccccc2)C(=O)/C1=C\c1ccc([N+](=O)[O-])o1`, 16.7% (inactive).
Under `NC(=O)Nc1cccc2ccccc12` stands 14.6% (active); under `CCC(C)N(CCNC(=O)CC1Oc2ccc(C)cc2NC1=O)C1CCCCC1` (stereo unspecified), 4.05% (inactive); under `O=C(Nc1ccon1)c1ccccc1F`, -0.14% (inactive).
Consider `CC(=O)c1ccc(S(=O)(=O)N2CCN(C(=O)/C=C/c3ccc4ccccc4n3)CC2)cc1`, for which the inhibition is 14.1% (active).
Regarding `CCCCn1c(SCC(=O)NCc2ccccc2)nc2ccc(N3CCOCC3)cc2c1=O`, the inhibition is 14.2% (active).
Under `Cn1c(=O)c2c(ncn2CC(O)CNc2cccc(Cl)c2)n(C)c1=O` (stereo unspecified) stands -0.25% (inactive); under `OCC1(CCc2ccccc2)CCN(Cc2c(F)ccc(F)c2F)CC1`, 3.84% (inactive).
The result for `O=C(O)c1cc([N+](=O)[O-])ccc1C(=O)Nc1ccccc1` reads 0.35% (inactive).
The result for `CC(C)=CC(=O)NCc1c(Cl)cccc1-n1cccc1` reads 23.8% (active).
`CC(CCc1ccccc1)NC(=O)C1CCCN(c2nnc(-n3cccc3)s2)C1` (stereo unspecified): the inhibition was 7.96% (inactive).
Under `CC1=C(C(=O)Nc2ccccn2)C(c2ccc(Cl)cc2)NC(=S)N1` (stereo unspecified) stands 2.47% (inactive); under `CCN1CCN(c2cc3c(nn2)Oc2ccccc2N3C)CC1`, 0.59% (inactive).
With `CCOC(=O)C(NC(C)=O)(OCc1ccccc1)C(F)(F)F` (stereo unspecified), the inhibition was 1.91% (inactive).
Regarding `O=C(OCC(=O)N1CCN(C(=O)c2ccco2)CC1)c1cn(-c2ccccc2)nc1-c1ccccc1`, the inhibition is 9.88% (inactive).
For `CN(C)S(=O)(=O)c1cccc(NC(=O)/C=C/c2ccccc2[N+](=O)[O-])c1`, the inhibition is 6.53% (inactive).
Take `CCOC(=O)C1CCN(c2cc(C)nc3cc(-c4cccc(F)c4)nn23)CC1`: the inhibition is 0.46% (inactive).
The result for `CCOC(=O)N1CCC(NC(=O)c2cccn3c(=O)c4cc(Br)ccc4nc23)CC1` reads 3.26% (inactive).
On to `CCc1ccc(N2CCN(C(=O)N3CCOCC3)CC2)cc1`, for which the inhibition was -4.7% (inactive).
The result for `CC1Oc2cc3c(-c4c(O)cc(O)c5c(O)c6c(cc45)OC(C)C(C)C6=O)c(O)cc(O)c3c(O)c2C(=O)C1C` (stereo unspecified) reads 16.3% (active) and 8.27% (inactive); that for `C=CCNC(=O)NS(=O)(=O)c1ccc(C)cc1`, 1.33% (inactive); that for `Cc1nnsc1C(=O)Nc1ccc(Cl)cc1`, 5.53% (inactive).
As for `O=C(NNS(=O)(=O)c1cc(Cl)cc(Cl)c1)c1sccc1-n1cccc1`, the inhibition is 13.9% (active).
On to `O=C(CSc1nnc(-c2ccco2)c(-c2ccco2)n1)c1ccccc1`, for which the inhibition is 0.16% (inactive).
On to `Cc1cc(C=C2C(=O)c3ccccc3C2=O)c(C)n1-c1cccc(C(=O)O)c1`, for which the inhibition is 7.28% (inactive).
Under `CC(C)(C)OC(=O)N/N=C\c1ccc[nH]1` stands -8.2% (inactive); under `Cc1ccc(-c2nc(C)sc2CC(=O)NCc2ccco2)cc1`, 14.4% (active).
Under `COc1ccc(C(=O)O)c(O)c1` stands 1.05% (inactive); under `O=C(CSc1nnc(-c2ccncc2)o1)NC1C2CC3CC(C2)CC1C3` (stereo unspecified), 1.35% (inactive); under `O=[N+]([O-])c1ccc2[nH]nc(-c3ccccc3)c2c1`, 4.82% (inactive).
The result for `COc1ccc(N(CC2CO2)S(=O)(=O)c2ccccc2)cc1` (stereo unspecified) reads 3.63% (inactive); that for `CCc1ccc(Nc2nc3ccccc3c(=O)s2)cc1`, -0.12% (inactive).
For the compound `Cc1cccc2cc3c(NC(=O)CC(C)C)nn(C)c3nc12`, the inhibition is 0.35% (inactive).
As to `CCOc1cccc(C(=O)N(Cc2ccc(F)cc2)C2CCS(=O)(=O)C2)c1` (stereo unspecified), the inhibition is 3.65% (inactive).
On to `CC1CN=C(NCCc2ccccc2)S1` (stereo unspecified), for which the inhibition is -5.97% (inactive).
Under `Cc1cc(/C=C2/C(=N)N3C(c4ccccc4)=CSC3=NC2=O)c(C)n1-c1ccccc1` stands -4.29% (inactive); under `C/C(=N\NC(=O)c1nn(C)c(C)c1Br)c1cccc(NC(=O)c2ccc(F)cc2)c1`, -3.49% (inactive).
For the compound `Cc1ccc(-n2cccc2/C=C2/NC(=O)N(CC(=O)Nc3cccc(C)c3)C2=O)cc1`, the inhibition was 10.8% (inactive).
The result for `COc1ccc(N2CC(C(=O)Nc3ccc4c(c3)OCO4)CC2=O)cc1` (stereo unspecified) reads -2.39% (inactive).
The result for `O=C1NC(=Nc2ccc(O)cc2)S/C1=C\C=C\c1ccco1` reads 3.62% (inactive); that for `COc1ccccc1C1C(C(=O)NCc2ccccc2)=C(C)Nc2ncnn21` (stereo unspecified), -0.29% (inactive).
The result for `CCn1c(-c2csc(C(C)C)c2)n[nH]c1=S` reads 14.3% (active); that for `CCS(=O)(=O)N1CCN(CC(=O)NC2CCCCC2)CC1`, 2.03% (inactive); that for `CCOC(=O)C1C(=O)NC(SCC(=O)OC)=C(C#N)C1c1ccccc1OCC` (stereo unspecified), -2.95% (inactive).
Take `CCN(CC)CCN(Cc1cc2cc3c(cc2[nH]c1=O)OCCO3)C(=O)NC1CCCCC1`: the inhibition is 4.4% (inactive).
The result for `CCS(=O)(=O)Nc1ccc(-c2nc3cccnc3s2)cc1` reads 0.1% (inactive); that for `O=C(N1CCN(Cc2ccc3c(c2)OCO3)CC1)C12CC3CC(CC(C3)C1)C2`, 3.26% (inactive).
On to `Cc1[nH]c2ccccc2c1C(=O)COC(=O)CCS(=O)(=O)c1ccccc1Cl`, for which the inhibition is 0.91% (inactive).
On to `Cc1ccc(N=Nc2c(=O)[nH]n3c(=O)cc(C)[nH]c23)cc1`, for which the inhibition is 9.14% (inactive).
As to `CN(C(=O)CC(=O)Nc1ccc(Cl)c(Cl)c1)c1ccccc1`, the inhibition is 0.26% (inactive).
The result for `COc1ccc(CN2C(=O)NC(=O)/C(=C\c3ccco3)C2=O)cc1` reads 8.39% (inactive); that for `O=c1[nH]c(/C=C\c2cccs2)nc(O)c1[N+](=O)[O-]`, 2.4% (inactive); that for `Cc1cccc(-n2c(=O)[nH]c3c(C(N)=O)nc(C(C)C)nc32)c1`, 0.14% (inactive).
Consider `N#Cc1c2c(c(NCCCN3CCOCC3)n3c1nc1ccccc13)CCC2`, for which the inhibition is 13.8% (active).
The result for `Cn1c(-c2ccc(Br)cc2)cnc1NCc1cccnc1` reads -2.36% (inactive); that for `O=[N+]([O-])c1ccc(O)c(/C=N/Nc2nc3ccccc3[nH]2)c1`, 2.26% (inactive).
Consider `COC(=O)c1ccc(OCC(=O)c2ccccc2)cc1`, for which the inhibition was 2.96% (inactive).
Turning to `CNc1ccc(/C=C(\C#N)c2ccccn2)cc1[N+](=O)[O-]`, the inhibition is 13.2% (active).
For `CC(C)(C)C1CCC2(CC1)CC(=O)c1ccccc1O2` (stereo unspecified), the inhibition is 0.53% (inactive).
The result for `CCCNC(=O)c1nnsc1S(=O)(=O)c1ccc(Cl)cc1` reads 10.7% (inactive); that for `O=C(NCCO)C(c1ccccc1)c1ccccc1`, -1.82% (inactive).
Under `Cn1c(=O)c2c(nc(SCC(=O)NC34CC5CC(CC(C5)C3)C4)n2C)n(C)c1=O` stands -0.07% (inactive); under `CC(/C=C1\SC(=S)N(NS(=O)(=O)c2ccccc2)C1=O)=C\c1ccccc1`, 5.96% (inactive); under `Cc1ccc2c(c1)cc(CN(Cc1cccs1)C(=O)c1ccco1)c1nnnn12`, -1.3% (inactive).
The result for `Cc1cc(C)c(S(=O)(=O)/N=C2\C=CC(=O)C(Cl)=C2)c(C)c1` reads 14.5% (active).
